High-throughput results: PubChem BioAssay, National Center for Advancing Translational Sciences (NCATS)
MCF10A rereplic: A quantitative high throughput screen for small molecules that induce DNA re-replication in MCF 10a normal breast cells. MCF 10A DNA re-replication, Hoechst nuclear intensity, 48 h. Potency, µM (top dose mostly 46.1 µM), for the others: at the top dose activity, positive = re-replication, hits mostly activators. actives 2.9% (n = 350,000). AID 624296, 2012; also: % of control where 0% means no effect; nearly all actives have a fitted effect of over 50% in size
ELG1 repair inh: qHTS screen for small molecules that inhibit ELG1-dependent DNA repair in human embryonic kidney (HEK293T) cells expressing luciferase-tagged ELG1 | HEK293T ELG1-luciferase reporter, luminescence, 16 h; DNA damage induced by 5-fluorouridine | Potency, µM (highest dose often 46.1 µM), for the others: at the highest dose activity change, negative = inhibition, usual class: inhibitors | actives 2.3% (n = 330,000); also: % is scaled to controls: 0 for no effect and ±100 for the full control effect; nearly all actives have a fitted effect of over 55% in size
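Luminescence from the luciferase reporter, measured 30 min after ONE-Glo reagent at room temperature, was the read-out. Beforehand, 2,000 cells per well were exposed for 16 hr at 37 °C to 5-fluorouridine together with compound or vehicle.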
SW480 rereplic: A quantitative high throughput screen for small molecules that induce DNA re-replication in SW480 colon adenocarcinoma cells. SW480 DNA re-replication, Hoechst DNA content imaging, 48 h. Potency, µM (doses to about 46.1 µM), without a hit: top-dose re-replication activation, usual class: activators. actives 1.8% (n = 340,000). AID 624297, 2012; also: % of control where 0% means no effect; nearly all actives have a fitted effect of over 55% in size
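Image-based read-out: total Hoechst fluorescence of nuclei (405 nm excitation, 500-530 nm emission), with hits raising the fraction of high-intensity nuclei. SW480 colon cells incubated 48 hr with compounds at 37 C.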
KB-V1 cytotox: qHTS assay for MDR1-selective chemotherapeutics: Primary screen using the drug-selected MDR subline cells KB-V1. KB-V1 MDR cells viability, CellTiter-Glo, 72 h. Potency, µM (series often up to 46.1 µM), most hits filed as cytotoxic. actives 3.4% (n = 400,000); also: % is scaled to controls: 0 for no effect and ±100 for the full control effect; nearly all actives have a fitted effect of over 60% in size
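Luminescent ATP read-out (CellTiter-Glo, 10 min) measures survival of drug-selected KB-V1 MDR cells after 72 h, 37 degrees C compound exposure. Medium: phenol-red-free DMEM, 10% FBS. Values from fitted concentration-response curves.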
KB-3-1 cytotox: qHTS assay for MDR1-selective chemotherapeutics: Primary screen using the parental adenocarcinoma cell KB-3-1; KB-3-1 viability, CellTiter-Glo ATP luminescence, 72 h; Potency, µM (highest dose often 46.1 µM), actives largely listed as cytotoxic; actives 1.4% (n = 400,000); also: % is scaled to controls: 0 for no effect and ±100 for the full control effect; nearly all actives have a fitted effect of over 60% in size
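Screening of KB-3-1 cells (DMEM, 10% FBS, phenol-red free) ran from lowest to highest compound concentration; after 72 h at 37 °C viability was read luminescently and curves fitted.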
An asterisk follows results filed as active; i = inactive; ? = inconclusive; · = no result shown; [ ] = dose if it differs, or a comment. The list is not random: actives were taken first. Their share in the collection is about 8.1%. Calls follow the shape of the dose curve; as a rule, active = well fitted curve in the direction sought with a large enough effect; inconclusive = small, poorly fitted or top-dose-only effect, or another doubt; inactive = no such curve, though single readings can be large; an effect the other way counts as inactive or inconclusive. Potency is read from the fitted curve at half-maximal effect.

SMILES	MCF10A rereplic	ELG1 repair inh	SW480 rereplic	KB-V1 cytotox	KB-3-1 cytotox
CCCCOC(=O)Nc1nc2ccc(OC)cc2s1	11%	?	-25%	i	i
COc1ccc(Br)cc1/C=N/NC(=O)c1ccc(COc2ccc3c(c2)CCC3)o1	12µM*	?	18%	i	i
COCCNc1nc(Nc2ccc(C)cc2C)c2sccc2n1	·	·	·	5.2µM*	5.2µM*
COC(=O)C1=CN(c2cccc(OCc3ccccc3)c2)C(N)=C(C#N)C1c1ccccc1 (centres undefined)	·	·	·	?	i
Nc1nc(NCCOCCO)nc(NCc2ccccc2)c1[N+](=O)[O-]	1%	-8%	6%	i	i
CC[n+]1ccc(/C=C/c2ccc(N(C)C)cc2)c2ccccc21	4%	?	-39%	i	1.2µM*
Cc1ccc2oc3c(c(=O)c2c1)C(c1cccc(O)c1)N(c1ccccn1)C3=O (centres undefined)	-4%	16µM*	-2%	?	?
Cc1ccc2nc(-c3ccccn3)[nH]c2c1	-15%	?	0%	18µM*	?
O=C1NCCc2c1[nH]c1ccc([N+](=O)[O-])cc21	1%	?	10%	0.92µM*	1.6µM*
O=C(NCCN1CCOCC1)c1noc2c1CCc1ccccc1-2	-2%	?	-15%	12µM*	i
CC[n+]1c(/C=C2/C=C(C)CC(C)C2)sc2ccccc21 (centres undefined)	?	?	-1%	i	?
Cc1ccc(S(=O)(=O)N2[C@H](CC(=O)c3ccc(F)cc3)OC[C@@H]2C)cc1	·	·	·	?	i
O=c1c2ccccc2oc2cc(NCCCN3CCOCC3)ccc12	16µM*	?	?	i	i
Cc1ccccc1CN1C(=O)CN(S(C)(=O)=O)CC1(C)C(=O)NCc1ccccc1 (centres undefined)	·	·	·	i	i
N=c1oc2ccc3ccccc3c2cc1-c1nc(-c2ccccc2)cs1	?	6%	-15%	i	i
COc1c2c(c(OC)c3c1c(=O)c1ccccc1n3C)OCO2	11%	·	?	?	i
C=CCNc1nc(Nc2ccc(OC)c(OC)c2)c2sc(-c3ccccc3)cc2n1	·	·	·	?	2.1µM*
O=C(C1CCC(CNc2nc(=S)[nH]c3ccccc23)CC1)N1CCN(c2ccccn2)CC1 (centres undefined)	6%	?	2%	2.6µM*	i
O=C(c1cccc(C(F)(F)F)c1)N1CCC(O)(CS(=O)(=O)Cc2ccccc2Cl)CC1	5%	-29%	-3%	16µM*	i
C=CCNC(=S)N/N=C/c1ccc(-c2cc(Cl)ccc2Cl)o1	?	-1%	23%	i	i
Cc1ccc(-c2cnc(C(O)c3cc(C)cc(C)c3)[nH]2)cc1 (centres undefined)	·	·	·	i	i
COc1ccccc1C1C(C#N)=C(N)Oc2c1oc(CO)cc2=O (centres undefined)	-21%	-8%	-26%[1.84 µM]	i	i
CCN(Cc1ccccc1)C(=O)C1CCN(Cc2ccc(OC)c(OC)c2OC)CC1	-1%	-25%	-4%	8.2µM*	i
Cc1cc(C)nc(NC2=NCC(=O)N2c2cccc(Cl)c2)n1	16%	3%	-4%	21µM*	i
CCOC(=O)N1CCN(S(=O)(=O)c2ccc3c(c2)SC(C)C(=O)N3)CC1 (centres undefined)	-5%	?	-4%	4.6µM*	?
O=C1C(N2CCOCC2)=C(n2nnc3ccccc32)C(=O)c2ccccc21	?	2.6µM*	?	4.1µM*	i
